Source: PubChem BioAssay (NCI)
Compounds without any hit were thinned out: in the full panel of roughly 83,000, 20% have a hit.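 In brief: 96-well plates, 48 h treatment, single concentration, percent growth endpoint.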 Values without a mark were called inactive. Active and inactive are the calls of the source. How the source made its calls: active means growth percent below 10; inactive means the rest.

Tested on: 786-0 renal
Assay: NCI-60 one-dose screen, 48 h (100 = growth as untreated, 0 = no growth, -100 = all killed)
Settings: 10 µM unless noted

First: Cc1c(C(=O)NC(Cc2ccccc2)C(O)C(=O)NCc2ccc(F)cc2)[nH]c2ccccc2c1=O (stereo unspecified)
Second: Cc1ccc(C(=O)C2=C(O)C(=O)N(Cc3cccnc3)C2c2ccccc2F)o1 (stereo unspecified)
The growth of the first is higher: 104% for the first, 86.2% for the second.

Compared with `Cc1cc(C(=O)c2ccccc2)c(C)c2c1[nH]c1ccc(Cl)cc12`, `COc1ccc2oc3c(C)c4c(c(C)c3c2c1)C(=O)N(Cc1ccccc1)C4=O` is higher in growth: 24.4% for the first, 114% for the second.

Going from `COc1ccc(C(=O)/C=C/c2c(C(F)(F)F)nc3sccn23)cc1OC` to `COc1cccc(-c2nc3sccn3c2/C=C/C(=O)c2ccc(C(F)(F)F)cc2)c1`, the growth rises from 32% to 82.1%.

Going from `O=Cc1c[nH]c2ccc(-c3csc4ccccc34)cc12` to `Cc1cc(=O)[nH]c(N=Nc2c(O)[nH]c3ccccc23)n1`, the growth rises from 58.4% to 102%.

Going from `N#CC1=C(/N=C/c2ccccc2)Oc2c(ccc3ccccc23)C1c1ccccc1` (stereo unspecified) to `COc1ccc(N=C(c2ccccc2)C2C(=O)c3ccccc3C2=O)cc1`, the growth rises from 23.2% to 97.3%.

Going from `O=C(NCCc1ccc(O)c(O)c1)C12CC3CC(CC(C3)C1)C2` to `CN(c1ccccc1)c1ccc2c(c1)OCCC21CC1Nc1cnccc1C(=O)O` (stereo unspecified), the growth falls from 87.9% to 72.9%.

First: COc1ccc2[nH]c(O)c(/C=c3/cc4c(c(-c5cc(OC)c(OC)c(OC)c5)n3)=Nc3ccccc3-4)c2c1
Second: COc1ccc2cc(-c3cc(OC)c(OC)c(OC)c3)c(=O)oc2c1
The growth of the first is lower: 67.1% for the first, 68.2% for the second.

First: CC(=O)c1nc(Nc2ccc(C)cc2)sc1C
Second: Cc1ccc(C2SCC(=O)N2Cc2ccccc2)cc1 (stereo unspecified)
The growth of the first is higher: 98.1% for the first, 89.2% for the second.

Going from `CCCCc1ccc(Nc2ccc(Nc3ccc(CCCC)cc3S(=O)(=O)O)c3c2C(=O)c2ccccc2C3=O)c(S(=O)(=O)O)c1` to `Cc1ccc(S(=O)(=O)Oc2cc(OS(=O)(=O)c3ccc(C)cc3)cc(OS(=O)(=O)c3ccc(C)cc3)c2)cc1`, the growth falls from 117% to 101%.

Going from `Cc1nn(-c2ccccc2)c2nc3c(c(-c4ccc(Cl)cc4)c12)CNC1(CCSCC1)N3` to `O=C(Cc1ccc(F)c(F)c1)Nc1cc(C2(C(F)(F)F)CC2)nn1Cc1ccccc1`, the growth falls from 105% to 12.1%.

Compared with `CC(CN1CCCCC1)C(=O)c1ccccc1` (stereo unspecified), `CC(C)CC(NC(=O)CN(Cc1ccccc1)S(C)(=O)=O)C(=O)O` (stereo unspecified) is lower in growth: 105% for the first, 93.6% for the second.

Going from `CS(=O)c1cccc(-c2ccc3nc(N)n(-c4ccc(C(F)(F)F)cc4)c(=O)c3c2)c1` (stereo unspecified) to `O=C1CCc2c(sc3[nH]c(=S)n(-c4ccc(OC(F)(F)F)cc4)c(=O)c23)C1`, the growth rises from 97.1% to 99.8%.

First: O=C1Nc2ccccc2/C1=C/c1cn(C(=O)c2c(Cl)cccc2Cl)c2ccccc12
Second: O=C(Nc1ccccc1Cl)Oc1ccc(-c2ccccc2)cc1
The growth of the first is lower: 57.1% for the first, 97.2% for the second.

Compared with `CC1CC(C(C)(C)C)C(=O)C(C(C)(C)C)C1` (stereo unspecified), `CCC1(C2CCCC2)NC(=O)NC1=O` (stereo unspecified) is lower in growth: 100% for the first, 94.1% for the second.

First: COc1ccc(-c2nc(SCCC(C)C)nc(N/N=C\c3ccccc3O)c2C#N)cc1
Second: COc1cc(N=Nc2ccc(N)cc2)c(OC)cc1N=Nc1ccccc1.[Cl][Zn][Cl]
The growth of the first is lower: 88.9% for the first, 110% for the second.

First: NC(=N\N=C/c1ccccc1[N+](=O)[O-])/C(N)=N\N=C/c1ccccc1[N+](=O)[O-]
Second: O=C(/C=C/c1ccc(Cl)nc1)c1ccc(Cl)cc1Cl
The growth of the first is higher: 103% for the first, 86.8% for the second.

For `Cc1ccc(/C=C/c2c(C(=O)/C=C/c3ccc(C(F)(F)F)cc3)c(C)nc3ccccc23)cc1`, the growth was -74.9% (active).
With `CN1CCN(CCCOc2ccc3nc(Nc4ccc(F)c(F)c4)ccc3c2)CC1` the growth was 2.05% (active).
With `Cc1cc(/C=C\c2ccc3ccccc3[n+]2C)c(O)c2ncccc12` the growth was 9.72% (active).
In the case of `Clc1ccc(-c2c3ccc(=[N+]4CCCCC4)cc-3oc3cc(N4CCCCC4)ccc23)cc1`, the growth was -96.5% (active).
For `COc1ccc2c(c1)C(=O)/C(=C/c1ccc(OCC(=O)Nc3nccs3)cc1)O2`, the growth was -12.6% (active).
In the case of `CC/C=C/C/C=C/C/C=C/C/C=C/C/C=C/C/C=C/CCC(=O)Nc1ccn([C@@H]2O[C@H](CO)[C@@H](O)C2(F)F)c(=O)n1`, the growth was 0.0768% (active).

Tested on: COLO 205 colon
Assay: as above
Settings: 10 µM unless noted

Going from `Cc1c(C(=O)NC(Cc2ccccc2)C(O)C(=O)NCc2ccc(F)cc2)[nH]c2ccccc2c1=O` (stereo unspecified) to `Cc1ccc(C(=O)C2=C(O)C(=O)N(Cc3cccnc3)C2c2ccccc2F)o1` (stereo unspecified), the growth falls from 111% to 108%.

Going from `COc1ccc(C(=O)/C=C/c2c(C(F)(F)F)nc3sccn23)cc1OC` to `COc1cccc(-c2nc3sccn3c2/C=C/C(=O)c2ccc(C(F)(F)F)cc2)c1`, the growth rises from 27.3% to 102%.

Going from `O=Cc1c[nH]c2ccc(-c3csc4ccccc34)cc12` to `Cc1cc(=O)[nH]c(N=Nc2c(O)[nH]c3ccccc23)n1`, the growth rises from 71.6% to 89.5%.

Compared with `O=C(NCCc1ccc(O)c(O)c1)C12CC3CC(CC(C3)C1)C2`, `CN(c1ccccc1)c1ccc2c(c1)OCCC21CC1Nc1cnccc1C(=O)O` (stereo unspecified) is lower in growth: 90% for the first, 68.6% for the second.

First: COc1ccc2oc3c(C)c4c(c(C)c3c2c1)C(=O)N(Cc1ccccc1)C4=O
Second: COc1ccc2cc(-c3cc(OC)c(OC)c(OC)c3)c(=O)oc2c1
The growth of the first is higher: 84.7% for the first, 83.3% for the second.

First: COc1ccc2[nH]c(O)c(/C=c3/cc4c(c(-c5cc(OC)c(OC)c(OC)c5)n3)=Nc3ccccc3-4)c2c1
Second: COc1ccc(-c2nc(SCCC(C)C)nc(N/N=C\c3ccccc3O)c2C#N)cc1
The growth of the first is lower: 59.4% for the first, 96.4% for the second.

First: CC(=O)c1nc(Nc2ccc(C)cc2)sc1C
Second: Cc1ccc(C2SCC(=O)N2Cc2ccccc2)cc1 (stereo unspecified)
The growth of the first is lower: 105% for the first, 109% for the second.

Going from `COc1ccc(N=C(c2ccccc2)C2C(=O)c3ccccc3C2=O)cc1` to `O=C(Nc1ccccc1Cl)Oc1ccc(-c2ccccc2)cc1`, the growth rises from 102% to 127%.

First: CCCCc1ccc(Nc2ccc(Nc3ccc(CCCC)cc3S(=O)(=O)O)c3c2C(=O)c2ccccc2C3=O)c(S(=O)(=O)O)c1
Second: Cc1ccc(S(=O)(=O)Oc2cc(OS(=O)(=O)c3ccc(C)cc3)cc(OS(=O)(=O)c3ccc(C)cc3)c2)cc1
The growth of the first is lower: 101% for the first, 114% for the second.

Compared with `Cc1nn(-c2ccccc2)c2nc3c(c(-c4ccc(Cl)cc4)c12)CNC1(CCSCC1)N3`, `O=C1Nc2ccccc2/C1=C/c1cn(C(=O)c2c(Cl)cccc2Cl)c2ccccc12` is lower in growth: 94.5% for the first, 41.7% for the second.

First: CC(CN1CCCCC1)C(=O)c1ccccc1 (stereo unspecified)
Second: CC(C)CC(NC(=O)CN(Cc1ccccc1)S(C)(=O)=O)C(=O)O (stereo unspecified)
The growth of the first is lower: 108% for the first, 112% for the second.

First: CS(=O)c1cccc(-c2ccc3nc(N)n(-c4ccc(C(F)(F)F)cc4)c(=O)c3c2)c1 (stereo unspecified)
Second: O=C1CCc2c(sc3[nH]c(=S)n(-c4ccc(OC(F)(F)F)cc4)c(=O)c23)C1
The growth of the first is higher: 105% for the first, 99.2% for the second.

Going from `CC1CC(C(C)(C)C)C(=O)C(C(C)(C)C)C1` (stereo unspecified) to `CCC1(C2CCCC2)NC(=O)NC1=O` (stereo unspecified), the growth falls from 115% to 108%.

First: COc1cc(N=Nc2ccc(N)cc2)c(OC)cc1N=Nc1ccccc1.[Cl][Zn][Cl]
Second: COc1ccc2c(c1)C(=O)/C(=C/c1ccc(OCC(=O)Nc3nccs3)cc1)O2
The growth of the first is higher: 102% for the first, 54.9% for the second.

Going from `CC/C=C/C/C=C/C/C=C/C/C=C/C/C=C/C/C=C/CCC(=O)Nc1ccn([C@@H]2O[C@H](CO)[C@@H](O)C2(F)F)c(=O)n1` to `NC(=N\N=C/c1ccccc1[N+](=O)[O-])/C(N)=N\N=C/c1ccccc1[N+](=O)[O-]`, the growth rises from 11.8% to 109%.

Work on `O=C(/C=C/c1ccc(Cl)nc1)c1ccc(Cl)cc1Cl` yielded a growth of 111%.

`Cc1cc(C(=O)c2ccccc2)c(C)c2c1[nH]c1ccc(Cl)cc12` was tested, and the growth was -24.8% (active).
`Cc1ccc(/C=C/c2c(C(=O)/C=C/c3ccc(C(F)(F)F)cc3)c(C)nc3ccccc23)cc1` was tested, and the growth was -24.3% (active).
With `N#CC1=C(/N=C/c2ccccc2)Oc2c(ccc3ccccc23)C1c1ccccc1` (stereo unspecified) the growth was -23.2% (active).
In the case of `CN1CCN(CCCOc2ccc3nc(Nc4ccc(F)c(F)c4)ccc3c2)CC1`, the growth was -72% (active).
For `Cc1cc(/C=C\c2ccc3ccccc3[n+]2C)c(O)c2ncccc12`, the growth was 9.56% (active).
For `Clc1ccc(-c2c3ccc(=[N+]4CCCCC4)cc-3oc3cc(N4CCCCC4)ccc23)cc1`, the growth was -71.1% (active).
`O=C(Cc1ccc(F)c(F)c1)Nc1cc(C2(C(F)(F)F)CC2)nn1Cc1ccccc1` was tested, and the growth was -86.7% (active).
